Experimental data taken from PubChem BioAssay (EPA / NIEHS).
Activity calls are given as the source filed them. The calls were made as follows: active = hit-call score of the fitted dose curve at least 0.9, where 1 is the maximum; inactive = score below 0.9.

Columns and labels:
Details in all cases: mRNA level, 48 h; actives raise or lower the signal
[1] = read-out: Glutamate-cysteine ligase catalytic (GCLC), GCLC (gene 2729); test: LTEA_HepaRG_GCLC: Life Technologies and Expression Analysis (LTEA) Assay for Glutamate-cysteine ligase catalytic (GCLC) using HepaRG (AID 2283498)
In short: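 Expression by TaqMan qRT-PCR, normalized to three housekeeping genes (ACTB, GAPDH, POLR2A), with up- or down-regulation fitted against DMSO. HepaRG cells dosed in duplicate for 48 h with 8 half-log concentrations up to 100 uM, vehicle 0.5% DMSO.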

[2] = read-out: growth arrest and DNA damage 45 (GADD45G), GADD45G (gene 10912); test: LTEA_HepaRG_GADD45G: Life Technologies and Expression Analysis (LTEA) Assay for growth arrest and DNA damage 45 (GADD45G) using HepaRG (AID 2283499)
In short: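 HepaRG, 48 h exposure, top 100 uM, half-log 8-point series, 0.5% DMSO vehicle, duplicates. Readout: GADD45G transcript by qRT-PCR (Fluidigm array), housekeeping-normalised (ACTB/GAPDH/POLR2A). Bidirectional curve fit vs DMSO baseline.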

[3] = read-out: Glutamate-cysteine ligase regulatory (GCLM), GCLM (gene 2730); test: LTEA_HepaRG_GCLM: Life Technologies and Expression Analysis (LTEA) Assay for Glutamate-cysteine ligase regulatory (GCLM) using HepaRG (AID 2283500)
In short: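 Endpoint is GCLM transcript level by qRT-PCR, normalized to three housekeeping genes, after 48 h chemical exposure of human HepaRG cells (0.5% DMSO vehicle, top 100 uM, half-log dilutions). Fitting was bidirectional relative to DMSO.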

[4] = read-out: Glutathione S-transferase M3 (GSTM3), GSTM3 (gene 2947); test: LTEA_HepaRG_GSTM3: Life Technologies and Expression Analysis (LTEA) Assay for Glutathione S-transferase M3 (GSTM3) using HepaRG (AID 2283501)
In short: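 qRT-PCR read-out of GSTM3 transcript, normalized to three housekeeping genes, from human HepaRG cells after 48 h chemical exposure. Eight-point half-log series, top 100 uM, 0.5% DMSO vehicle; gain or loss fitted relative to DMSO baseline.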

[5] = read-out: Heat shock 70 kDa protein 1 (HSPA1A), gene 3303; test: LTEA_HepaRG_HSPA1A: Life Technologies and Expression Analysis (LTEA) Assay for Heat shock 70 kDa protein 1 (HSPA1A) using HepaRG (AID 2283502)
In short: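 Cells were plated and cultured for 48 h, then switched to serum-free induction medium. Chemicals were added at eight half-log concentrations up to 100 uM for 48 h. RNA was then isolated and HSPA1A measured by qRT-PCR with bidirectional curve fitting against DMSO.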

[6] = read-out: Hypoxia-inducible factor 1-alpha (Homo sapiens) (UniProt Q16665); test: LTEA_HepaRG_HIF1A: Life Technologies and Expression Analysis (LTEA) Assay for Hypoxia-inducible factor 1 (HIF1A) Trancription factor using HepaRG (AID 2283503)
In short: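 HIF1A transcript level read by qRT-PCR (ACTB, GAPDH, POLR2A normalization) after 48 h chemical exposure of HepaRG cultures. Eight half-log concentrations, top 100 uM, 0.5% DMSO vehicle, duplicates; bidirectional curve fit against DMSO baseline.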

[7] = read-out: HGF (gene 3082); test: LTEA_HepaRG_HGF: Life Technologies and Expression Analysis (LTEA) Assay for Hepatocyte Growth Facto (HGF) using HepaRG (AID 2283505)
In short: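 HepaRG, 48 h dosing, 8-pt half-log series from 100 uM in 0.5% DMSO, duplicates. Readout: TaqMan qRT-PCR of HGF mRNA, housekeeping-normalized; bidirectional curve fit vs DMSO baseline.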

[8] = read-out: Intercellular Adhesion Molecule 1 (ICAM1), ICAM1 (gene 3383); test: LTEA_HepaRG_ICAM1: Life Technologies and Expression Analysis (LTEA) Assay for Intercellular Adhesion Molecule 1 (ICAM1) using HepaRG (AID 2283507)
In short: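 HepaRG, 48 h exposure, 8-pt half-log series from 100 uM, 0.5% DMSO vehicle, duplicates. Readout: TaqMan qRT-PCR mRNA, housekeeping-normalized (ACTB/GAPDH/POLR2A). Bidirectional curve fit vs DMSO baseline.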

[9] = read-out: Insulin-like growth factor-binding protein 1 (IGFBP1), IGFBP1 (gene 3484); test: LTEA_HepaRG_IGFBP1: Life Technologies and Expression Analysis (LTEA) Assay for Insulin-like growth factor-binding protein 1 (IGFBP1) using HepaRG (AID 2283508)
In short: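 qRT-PCR mRNA read-out (TaqMan, Fluidigm array), normalised to three housekeeping genes; HepaRG cells, 48 h exposure, 8-pt half-log series from 100 uM, 0.5% DMSO vehicle; bidirectional curve fit vs DMSO baseline.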

[10] = read-out: Interleukin 6 (IL6), IL6 (gene 3569); test: LTEA_HepaRG_IL6: Life Technologies and Expression Analysis (LTEA) Assay for Interleukin 6 (IL6) using HepaRG (AID 2283509)
In short: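 Transcript levels, normalized to three housekeeping genes, were quantified by qRT-PCR after 48 h chemical treatment of HepaRG cells. Eight-point half-log series from 100 uM in 0.5% DMSO, duplicates. Fitted both directions against DMSO baseline.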

[11] = read-out: Interleukin 6 Receptor (IL6R), IL6R (gene 3570); test: LTEA_HepaRG_IL6R: Life Technologies and Expression Analysis (LTEA) Assay for Interleukin 6 Receptor (IL6R) using HepaRG (AID 2283510);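 as to AC50: differentiated human HepaRG liver cells in serum-free induction medium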
In short: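 Cells were thawed, plated and cultured 48 h, then medium was changed to serum-free induction medium. Chemicals were added in duplicate (100 uM top, half-log steps, 0.5% DMSO) for 48 h. Lysates were analyzed by qRT-PCR for IL6R expression.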

[12] = read-out: Potassium channel subfamily K member 1 (KCNK1), KCNK1 (gene 3775); test: LTEA_HepaRG_KCNK1: Life Technologies and Expression Analysis (LTEA) Assay for Potassium channel subfamily K member 1 (KCNK1) using HepaRG (AID 2283511)
In short: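 KCNK1 transcript measured by TaqMan qRT-PCR against three housekeeping genes, after HepaRG cells were treated 48 h with eight half-log concentrations (top 100 uM, 0.5% DMSO). Curves fitted bidirectionally relative to vehicle.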

[13] = read-out: Keratin 19 (KRT19), KRT19 (gene 3880); test: LTEA_HepaRG_KRT19: Life Technologies and Expression Analysis (LTEA) Assay for Keratin 19 (KRT19) using HepaRG (AID 2283512)
In short: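 HepaRG, 48 h chemical exposure, 8-pt half-log CRC from 100 uM, 0.5% DMSO vehicle, duplicates. Readout: TaqMan qRT-PCR of KRT19 mRNA, housekeeping-normalized (ACTB/GAPDH/POLR2A). Bidirectional fit vs DMSO baseline.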

[14] = read-out: Lipase C (LIPC), LIPC (gene 3990); test: LTEA_HepaRG_LIPC: Life Technologies and Expression Analysis (LTEA) Assay for Lipase C (LIPC) using HepaRG (AID 2283514)
In short: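 LIPC expression was quantified by qRT-PCR against three housekeeping genes (ACTB, GAPDH, POLR2A). Differentiated human HepaRG cells received eight half-log doses (top 100 uM, 0.5% DMSO) in duplicate for 48 h; fitting bidirectional relative to DMSO.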

[15] = read-out: Lipoprotein lipase (LPL), LPL (gene 4023); test: LTEA_HepaRG_LPL: Life Technologies and Expression Analysis (LTEA) Assay for Lipoprotein lipase (LPL) using HepaRG (AID 2283515)
In short: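 LPL transcript levels quantified by TaqMan qRT-PCR against three housekeeping genes after 48 h chemical treatment of HepaRG cells. Eight-point half-log series from 100 uM in 0.5% DMSO, tested in duplicate; bidirectional fitting versus vehicle.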

[16] = read-out: 3-Hydroxy-3-Methylglutaryl-CoA Synthase 2 (HMGCS2), HMGCS2 (gene 3158); test: LTEA_HepaRG_HMGCS2: Life Technologies and Expression Analysis (LTEA) Assay for 3-Hydroxy-3-Methylglutaryl-CoA Synthase 2 (HMGCS2) using HepaRG (AID 2283504)
In short: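 qRT-PCR read-out of HMGCS2 transcript, normalised to three housekeeping genes, in HepaRG cells after 48 h chemical exposure. Eight-point curves from 100 uM, half-log dilutions, 0.5% DMSO vehicle; gain or loss fitted relative to DMSO baseline.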

[17] = read-out: JUN Transcription Factor, JUN (gene 3725); test: LTEA_HepaRG_JUN: Life Technologies and Expression Analysis (LTEA) Assay for JUN Transcription Factor using HepaRG (AID 2283513)
In short: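 Read-out is JUN transcript level by TaqMan qRT-PCR, normalized to ACTB, GAPDH and POLR2A, after 48 h chemical treatment of HepaRG cells. Concentration-response spanned eight half-log points up to 100 uM in 0.5% DMSO.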

[18] = read-out: MicroRNA 122 (MIR122), gene 406906; test: LTEA_HepaRG_MIR122: Life Technologies and Expression Analysis (LTEA) Assay for MicroRNA 122 (MIR122) using HepaRG (AID 2283516); also: the transcript read is the microRNA miR-122
In short: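 Human liver HepaRG cultures receive test chemicals for 48 h at eight half-log concentrations from 100 uM. Expression is quantified by qRT-PCR with ACTB/GAPDH/POLR2A normalization and fitted bidirectionally against 0.5% DMSO.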

[19] = read-out: matrix metalloproteinase-10 (MMP10), MMP10 (gene 4319); test: LTEA_HepaRG_MMP10: Life Technologies and Expression Analysis (LTEA) Assay for matrix metalloproteinase-10 (MMP10) using HepaRG (AID 2283517)
In short: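 Expression measured by TaqMan qRT-PCR with ACTB/GAPDH/POLR2A normalisation after 48 h chemical exposure of HepaRG cells. Eight half-log concentrations, top 100 uM, 0.5% DMSO vehicle, duplicates; gain or loss fitted against vehicle.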

[20] = read-out: Insulin Like Growth Factor 1 (IGF1), IGF1 (gene 3479); test: LTEA_HepaRG_IGF1: Life Technologies and Expression Analysis (LTEA) Assay for Insulin Like Growth Factor 1 (IGF1) using HepaRG (AID 2283506)
In short: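 Cells are thawed, plated and cultured 48 h, then exposed in duplicate to chemical (highest 100 uM, half-log steps, 0.5% DMSO) for another 48 h. Total RNA is analysed by Fluidigm qRT-PCR for IGF1 expression relative to vehicle.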

Chain of Hypoxia-inducible factor 1-alpha (Homo sapiens) (Q16665 whole entry, looked up): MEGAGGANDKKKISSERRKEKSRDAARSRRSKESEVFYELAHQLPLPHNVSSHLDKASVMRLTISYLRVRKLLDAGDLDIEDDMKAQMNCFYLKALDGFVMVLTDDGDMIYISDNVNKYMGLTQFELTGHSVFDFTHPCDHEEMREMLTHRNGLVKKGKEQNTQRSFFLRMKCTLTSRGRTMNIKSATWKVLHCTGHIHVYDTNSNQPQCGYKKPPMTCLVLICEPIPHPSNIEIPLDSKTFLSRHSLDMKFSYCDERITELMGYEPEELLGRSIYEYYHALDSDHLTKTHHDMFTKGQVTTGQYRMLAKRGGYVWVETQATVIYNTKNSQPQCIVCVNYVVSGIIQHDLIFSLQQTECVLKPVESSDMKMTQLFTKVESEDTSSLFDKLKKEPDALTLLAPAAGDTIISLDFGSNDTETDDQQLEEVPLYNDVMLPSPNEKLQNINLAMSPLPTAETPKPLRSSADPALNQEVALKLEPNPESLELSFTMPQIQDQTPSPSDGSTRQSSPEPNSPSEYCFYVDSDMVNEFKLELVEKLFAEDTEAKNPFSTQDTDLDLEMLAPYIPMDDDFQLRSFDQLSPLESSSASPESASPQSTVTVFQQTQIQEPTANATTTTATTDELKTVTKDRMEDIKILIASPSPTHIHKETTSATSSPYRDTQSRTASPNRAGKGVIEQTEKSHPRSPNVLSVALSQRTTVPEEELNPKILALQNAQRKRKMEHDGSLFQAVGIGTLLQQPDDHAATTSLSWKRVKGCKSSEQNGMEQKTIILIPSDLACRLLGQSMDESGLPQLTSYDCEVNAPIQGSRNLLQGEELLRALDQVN

SMILES: COc1ccc(S(=O)(=O)N2C(=O)[C@@](c3ccccc3OC)(N3C[C@H](O)C[C@H]3C(=O)N(C)C)c3cc(Cl)ccc32)c(OC)c1
- AC50 [1]: 13 µM (active)
- AC50 [2]: 16.5 µM (active)
- AC50 [3]: 78.6 µM (active)
- AC50 [4]: 19.5 µM (active)
- AC50 [5]: 83 µM (active)
- AC50 [6]: 69.1 µM (active)
- AC50 [7]: 85.5 µM (active)
- AC50 [8]: 21.6 µM (active)
- AC50 [9]: 37.2 µM (active)
- AC50 [10]: 58.2 µM (active)
- AC50 [11]: 13.2 µM (active)
- AC50 [12]: 50 µM (active)
- outcome [13]: inactive
- AC50 [14]: 15.8 µM (active)
- AC50 [15]: 12.1 µM (active)

SMILES: Nc1ccc2c(c1)C(=O)c1ccccc1C2=O
- AC50 [2]: 3.17 µM (active)
- AC50 [3]: 10.1 µM (active)
- outcome [4]: inactive
- outcome [5]: inactive
- outcome [6]: inactive
- AC50 [16]: 16.5 µM (active)
- outcome [7]: inactive
- outcome [8]: inactive
- AC50 [9]: 13.2 µM (active)
- outcome [10]: inactive
- outcome [11]: inactive
- outcome [12]: inactive
- AC50 [13]: 9.08 µM (active)
- outcome [17]: inactive
- AC50 [14]: 8.27 µM (active)
- AC50 [15]: 2.09 µM (active)
- AC50 [18]: 4.24 µM (active)

SMILES: O=c1c(O)c(-c2ccc(O)c(O)c2)oc2cc(O)cc(O)c12
- outcome [1]: inactive
- outcome [2]: inactive
- outcome [3]: inactive
- outcome [4]: inactive
- outcome [7]: inactive
- outcome [8]: inactive
- outcome [9]: inactive
- outcome [10]: inactive
- outcome [11]: inactive
- outcome [13]: inactive
- AC50 [14]: 80.5 µM (active)
- outcome [15]: inactive
- outcome [19]: inactive

SMILES: Cc1ccc2ncccc2c1
- outcome [2]: inactive
- outcome [3]: inactive
- outcome [4]: inactive
- outcome [5]: inactive
- outcome [6]: inactive
- outcome [16]: inactive
- outcome [7]: inactive
- outcome [20]: inactive
- outcome [8]: inactive
- outcome [9]: inactive
- outcome [10]: inactive
- outcome [11]: inactive
- outcome [12]: inactive
- outcome [13]: inactive
- outcome [17]: inactive
- outcome [14]: inactive
- outcome [15]: inactive
- outcome [18]: inactive

SMILES: C1CCC(SSC2CCCCC2)CC1
- outcome [1]: inactive
- outcome [2]: inactive
- outcome [3]: inactive
- outcome [4]: inactive
- outcome [6]: inactive
- outcome [16]: inactive
- outcome [7]: inactive
- outcome [8]: inactive
- outcome [9]: inactive
- outcome [10]: inactive
- outcome [11]: inactive
- outcome [12]: inactive
- outcome [13]: inactive
- outcome [14]: inactive
- outcome [15]: inactive
- outcome [19]: inactive

SMILES: C=CCOC(=O)c1ccccc1C(=O)OCC=C
- outcome [1]: inactive
- outcome [2]: inactive
- outcome [3]: inactive
- outcome [4]: inactive
- outcome [6]: inactive
- outcome [7]: inactive
- outcome [8]: inactive
- outcome [9]: inactive
- outcome [10]: inactive
- outcome [11]: inactive
- outcome [12]: inactive
- outcome [13]: inactive
- outcome [14]: inactive
- outcome [15]: inactive

SMILES: CNCc1cc(F)ccc1Oc1ccc(Cl)c(Cl)c1
- outcome [1]: inactive
- outcome [2]: inactive
- outcome [3]: inactive
- outcome [4]: inactive
- outcome [6]: inactive
- AC50 [7]: 86.6 µM (active)
- AC50 [20]: 89.4 µM (active)
- AC50 [8]: 79.2 µM (active)
- AC50 [9]: 73.5 µM (active)
- AC50 [10]: 95.4 µM (active)
- outcome [11]: inactive
- outcome [13]: inactive
- outcome [14]: inactive
- outcome [15]: inactive
- AC50 [18]: 81.8 µM (active)

SMILES: O=C(O)Cc1ccccc1Nc1c(Cl)cccc1Cl
- outcome [1]: inactive
- outcome [2]: inactive
- outcome [3]: inactive
- outcome [4]: inactive
- outcome [6]: inactive
- outcome [16]: inactive
- outcome [7]: inactive
- outcome [8]: inactive
- outcome [9]: inactive
- outcome [10]: inactive
- outcome [11]: inactive
- outcome [12]: inactive
- outcome [13]: inactive
- outcome [14]: inactive
- outcome [15]: inactive
- outcome [19]: inactive
